# Measured values reported in publication PMC9838217, “Structure of SALL4 zinc finger domain reveals link between AT-rich DNA binding and Okihiro syndrome”.
# Residue numbers refer to the chain shown, from its start.
# Target: T1, SALL4 ZFC4 R900W (HT-SELEX) (Mus musculus, UniProt Q8BX22 870-940, R900W)
# T1 sequence: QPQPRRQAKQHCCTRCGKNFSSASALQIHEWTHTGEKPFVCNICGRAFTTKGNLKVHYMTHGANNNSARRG
# Assay: HT-SELEX; high values mean tight binding
# Details: protein: recombinant; vector His6-GST; dsDNA, one strand shown
# Procedure, shortened: (§1)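 Binding signal is expressed as fold change in each canonical k-mer's read fraction over the initial random library. To obtain it, 1 µg of purified recombinant mouse SALL4 zinc finger cluster 4 (residues 870–940) was incubated for 10 min at room temperature with library DNA (1.5 µg first cycle, 200 ng later cycles) in 100 µl of 10 mM Tris–HCl pH 7.5, 50 mM NaCl, poly(dI-dC) and DTT. Ni2+ bead-captured complexes went through washing, PCR amplification and reselection for up to 6 cycles, in triplicate, before MiSeq sequencing and scanning for 6-mers.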
row,Sequence,binding signal
1,GTCGAC,0.301 ± 0.0134 fold-change vs cycle 0
2,CGGCGA,0.077 ± 0.0153 fold-change vs cycle 0
3,GACGAC,0.342 ± 0.0283 fold-change vs cycle 0
4,CCCAGC,0.179 ± 0.0134 fold-change vs cycle 0
5,CGGTCC,0.209 ± 0.0179 fold-change vs cycle 0
6,ATGGCC,0.263 ± 0.0192 fold-change vs cycle 0
7,GGCCTA,0.299 ± 0.00892 fold-change vs cycle 0
8,CTACGC,0.278 ± 0.0143 fold-change vs cycle 0
9,GCCCCA,0.158 ± 0.0152 fold-change vs cycle 0
10,GAGGCC,0.158 ± 0.00288 fold-change vs cycle 0
11,CGCTTC,0.316 ± 0.00396 fold-change vs cycle 0
12,CGCACG,0.0997 ± 0.0037 fold-change vs cycle 0
13,GCCCAC,0.151 ± 0.00605 fold-change vs cycle 0
14,ACTCGC,0.3364 ± 0.000841 fold-change vs cycle 0
15,ATACGA,1.27 ± 0.0333 fold-change vs cycle 0
16,CCCGGC,0.0588 ± 0.00399 fold-change vs cycle 0
17,AAGCGC,0.162 ± 0.0133 fold-change vs cycle 0
18,AGAGCC,0.335 ± 0.0199 fold-change vs cycle 0
19,GACCGC,0.124 ± 0.0133 fold-change vs cycle 0
20,CACGCA,0.282 ± 0.00613 fold-change vs cycle 0

row,Sequence,binding signal
1,CCGACA,0.311 ± 0.0211 fold-change vs cycle 0
2,CGGGAC,0.202 ± 0.00689 fold-change vs cycle 0
3,CAGGCG,0.129 ± 0.00318 fold-change vs cycle 0
4,AGCCGG,0.121 ± 0.00957 fold-change vs cycle 0
5,CTGCCC,0.166 ± 0.00951 fold-change vs cycle 0
6,CGAGCA,0.299 ± 0.00719 fold-change vs cycle 0
7,CGGCAC,0.0866 ± 0.0073 fold-change vs cycle 0
8,ATGCGC,0.153 ± 0.00714 fold-change vs cycle 0
9,ACGCAG,0.305 ± 0.0196 fold-change vs cycle 0
10,CCCACG,0.214 ± 0.0117 fold-change vs cycle 0
11,ATGGCG,0.236 ± 0.0151 fold-change vs cycle 0
12,CTCGCA,0.319 ± 0.0197 fold-change vs cycle 0
13,CATGCG,0.296 ± 0.011 fold-change vs cycle 0
14,CGCTGA,0.291 ± 0.0233 fold-change vs cycle 0
15,CCCAGG,0.297 ± 0.008 fold-change vs cycle 0
16,GGGCCC,0.0676 ± 0.00899 fold-change vs cycle 0
17,GGTATA,1.34 ± 0.0665 fold-change vs cycle 0
18,AAGGCG,0.265 ± 0.014 fold-change vs cycle 0
19,CACCGG,0.216 ± 0.0195 fold-change vs cycle 0
20,CGCATC,0.304 ± 0.00796 fold-change vs cycle 0

# Target: T2, SALL4 ZFC4 G921D (HT-SELEX) (Mus musculus, UniProt Q8BX22 870-940, G921D)
# T2 sequence: T1 sequence with W31R, G52D
# Assay: HT-SELEX; high values mean tight binding
# Details: protein: recombinant; vector His6-GST; dsDNA, one strand shown
# Procedure, shortened: as §1
row,Sequence,binding signal
1,GTCGAC,0.452 ± 0.0612 fold-change vs cycle 0
2,CGGCGA,0.177 ± 0.0705 fold-change vs cycle 0
3,GACGAC,0.474 ± 0.0702 fold-change vs cycle 0
4,CCCAGC,0.297 ± 0.0797 fold-change vs cycle 0
5,CGGTCC,0.324 ± 0.081 fold-change vs cycle 0
6,ATGGCC,0.413 ± 0.0521 fold-change vs cycle 0
7,GGCCTA,0.443 ± 0.0788 fold-change vs cycle 0
8,CTACGC,0.414 ± 0.0855 fold-change vs cycle 0
9,GCCCCA,0.275 ± 0.0854 fold-change vs cycle 0
10,GAGGCC,0.286 ± 0.0765 fold-change vs cycle 0
11,CGCTTC,0.452 ± 0.0563 fold-change vs cycle 0
12,CGCACG,0.21 ± 0.071 fold-change vs cycle 0
13,GCCCAC,0.271 ± 0.0717 fold-change vs cycle 0
14,ACTCGC,0.463 ± 0.0712 fold-change vs cycle 0
15,ATACGA,1.26 ± 0.0263 fold-change vs cycle 0
16,CCCGGC,0.151 ± 0.0654 fold-change vs cycle 0
17,AAGCGC,0.302 ± 0.0877 fold-change vs cycle 0
18,AGAGCC,0.505 ± 0.0782 fold-change vs cycle 0
19,GACCGC,0.245 ± 0.0713 fold-change vs cycle 0
20,CACGCA,0.422 ± 0.056 fold-change vs cycle 0

row,Sequence,binding signal
1,CCGACA,0.462 ± 0.0665 fold-change vs cycle 0
2,CGGGAC,0.33 ± 0.0639 fold-change vs cycle 0
3,CAGGCG,0.24 ± 0.0647 fold-change vs cycle 0
4,AGCCGG,0.244 ± 0.0663 fold-change vs cycle 0
5,CTGCCC,0.291 ± 0.0763 fold-change vs cycle 0
6,CGAGCA,0.447 ± 0.0658 fold-change vs cycle 0
7,CGGCAC,0.207 ± 0.0784 fold-change vs cycle 0
8,ATGCGC,0.28 ± 0.0818 fold-change vs cycle 0
9,ACGCAG,0.422 ± 0.0649 fold-change vs cycle 0
10,CCCACG,0.319 ± 0.0528 fold-change vs cycle 0
11,ATGGCG,0.371 ± 0.0568 fold-change vs cycle 0
12,CTCGCA,0.471 ± 0.0656 fold-change vs cycle 0
13,CATGCG,0.441 ± 0.076 fold-change vs cycle 0
14,CGCTGA,0.403 ± 0.0818 fold-change vs cycle 0
15,CCCAGG,0.401 ± 0.05 fold-change vs cycle 0
16,GGGCCC,0.178 ± 0.0632 fold-change vs cycle 0
17,GGTATA,1.3 ± 0.0853 fold-change vs cycle 0
18,AAGGCG,0.425 ± 0.0847 fold-change vs cycle 0
19,CACCGG,0.331 ± 0.0683 fold-change vs cycle 0
20,CGCATC,0.441 ± 0.0726 fold-change vs cycle 0
